This passage reports outcome and AC50 results from PubChem BioAssay (EPA / NIEHS).

Broadly, the AC50 is the midpoint of the concentration-response curve, whichever way the signal moves.

The source made the active and inactive calls. Rule for the calls: active = hit-call score of the fitted dose curve at least 0.9, where 1 is the maximum; inactive = score below 0.9.

Details in all cases: mRNA level, 48 h; actives raise or lower the signal
Read-out in test [1]: NAD(P)H dehydrogenase [quinone] 1 (NQO1), NQO1 (gene 1728)
The test is described as follows: LTEA_HepaRG_NQO1: Life Technologies and Expression Analysis (LTEA) Assay for NAD(P)H dehydrogenase [quinone] 1 (NQO1) using HepaRG (AID 2283526). The procedure, abridged:
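Transcript induction or suppression is quantified by qRT-PCR in human HepaRG liver cells dosed for 48 hours. Eight half-log concentrations topping at 100 uM are used, with 0.5% DMSO as vehicle and baseline.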

Read-out in test [2]: Nuclear factor erythroid 2-related factor 2 (Homo sapiens) (UniProt Q16236)
As to the kind of experiment: LTEA_HepaRG_NFE2L2: Life Technologies and Expression Analysis (LTEA) Assay for Nuclear factor erythroid 2-related factor 2 (NFE2L2) Transcription Factor using HepaRG (AID 2283527).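 For outcome: TaqMan qRT-PCR transcript level normalised to ACTB GAPDH and POLR2A housekeeping genes.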 Summed up: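 HepaRG, 48 h dosing, 8-pt half-log series from 100 uM in 0.5% DMSO, duplicates. Read-out: NFE2L2 mRNA by qRT-PCR (ACTB/GAPDH/POLR2A normalization). Bidirectional curve fit vs DMSO baseline.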

Read-out in test [3]: succinate dehydrogenase complex iron sulfur subunit B (SDHB), SDHB (gene 6390)
As to the kind of experiment: LTEA_HepaRG_SDHB: Life Technologies and Expression Analysis (LTEA) Assay for succinate dehydrogenase complex iron sulfur subunit B (SDHB) using HepaRG (AID 2283528). The procedure, abridged: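 Readout is SDHB transcript level by qRT-PCR, normalised to three housekeeping genes and fitted bidirectionally against 0.5% DMSO vehicle. Human HepaRG cells were treated for 48 h at up to 100 uM.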

Read-out in test [4]: solute carrier (SLCO1B1), SLCO1B1 (gene 10599)
The test is described as follows: LTEA_HepaRG_SLCO1B1: Life Technologies and Expression Analysis (LTEA) Assay for solute carrier (SLCO1B1) using HepaRG (AID 2283530). The procedure, abridged: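 HepaRG, serum-free induction medium, 48 h dosing, 8-pt half-log from 100 uM, 0.5% DMSO vehicle, duplicates. Readout: SLCO1B1 mRNA, qRT-PCR, ACTB/GAPDH/POLR2A normalization; up or down fit vs DMSO.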

Read-out in test [5]: sulfotransferase 2A1 (SULT2A1), SULT2A1 (gene 6822)
As to the kind of experiment: LTEA_HepaRG_SULT2A1: Life Technologies and Expression Analysis (LTEA) Assay for sulfotransferase 2A1 (SULT2A1) using HepaRG (AID 2283531). Summed up:
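Transcript levels of SULT2A1, quantified by qRT-PCR and normalized to three housekeeping genes, serve as the readout. Human HepaRG cultures receive test chemicals for 48 h at up to 100 uM in half-log steps, with 0.5% DMSO vehicle.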

Read-out in test [6]: Transforming Growth Factor (TGFA), TGFA (gene 7039)
The test is described as follows: LTEA_HepaRG_TGFA: Life Technologies and Expression Analysis (LTEA) Assay for Transforming Growth Factor (TGFA) using HepaRG (AID 2283532). The procedure, abridged: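 qRT-PCR read-out of TGFA transcript, normalized to three housekeeping genes, fitted bidirectionally against 0.5% DMSO baseline. Human HepaRG cultures received chemicals for 48 h at eight half-log concentrations, top 100 uM.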

Read-out in test [7]: Transforming Growth Factor (TGFB1), TGFB1 (gene 7040)
As to the kind of experiment: LTEA_HepaRG_TGFB1: Life Technologies and Expression Analysis (LTEA) Assay for Transforming Growth Factor (TGFB1) Transporter using HepaRG (AID 2283533). Summed up: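 HepaRG, 48 h post-plating, switched to serum-free induction medium; chemicals 100 uM top, half-log, 8 pts, 0.5% DMSO, dup; 48 h exposure; RNA → Fluidigm TaqMan qRT-PCR; norm ACTB/GAPDH/POLR2A; bidirectional fit vs DMSO.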

Read-out in the next test: TIMP1, TIMP1 (gene 7076)
As to the kind of experiment: LTEA_HepaRG_TIMP1: Life Technologies and Expression Analysis (LTEA) Assay for TIMP1 using HepaRG (AID 2283534).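 For outcome: TaqMan qRT-PCR signal normalized to ACTB GAPDH and POLR2A housekeeping genes.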 Summed up: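 Readout is TIMP1 mRNA level measured by qRT-PCR and normalized to three housekeeping genes. Human HepaRG cells were treated for 48 h in duplicate at eight concentrations up to 100 uM (0.5% DMSO); gain or loss fitted against DMSO.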

Read-out in test [8]: Tumor necrosis factor receptor 1 (TNFRSF1A), TNFRSF1A (gene 7132)
The test is described as follows: LTEA_HepaRG_TNFRSF1A: Life Technologies and Expression Analysis (LTEA) Assay for Tumor necrosis factor receptor 1 (TNFRSF1A) using HepaRG (AID 2283535). Summed up: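 Read-out is TNFRSF1A transcript level by TaqMan qRT-PCR, normalized to three housekeeping genes, scored as gain or loss of signal versus 0.5% DMSO. Human HepaRG cells received test chemicals for 48 h at up to 100 uM (half-log series).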

Chain of Nuclear factor erythroid 2-related factor 2 (Homo sapiens) (Q16236 whole entry, looked up): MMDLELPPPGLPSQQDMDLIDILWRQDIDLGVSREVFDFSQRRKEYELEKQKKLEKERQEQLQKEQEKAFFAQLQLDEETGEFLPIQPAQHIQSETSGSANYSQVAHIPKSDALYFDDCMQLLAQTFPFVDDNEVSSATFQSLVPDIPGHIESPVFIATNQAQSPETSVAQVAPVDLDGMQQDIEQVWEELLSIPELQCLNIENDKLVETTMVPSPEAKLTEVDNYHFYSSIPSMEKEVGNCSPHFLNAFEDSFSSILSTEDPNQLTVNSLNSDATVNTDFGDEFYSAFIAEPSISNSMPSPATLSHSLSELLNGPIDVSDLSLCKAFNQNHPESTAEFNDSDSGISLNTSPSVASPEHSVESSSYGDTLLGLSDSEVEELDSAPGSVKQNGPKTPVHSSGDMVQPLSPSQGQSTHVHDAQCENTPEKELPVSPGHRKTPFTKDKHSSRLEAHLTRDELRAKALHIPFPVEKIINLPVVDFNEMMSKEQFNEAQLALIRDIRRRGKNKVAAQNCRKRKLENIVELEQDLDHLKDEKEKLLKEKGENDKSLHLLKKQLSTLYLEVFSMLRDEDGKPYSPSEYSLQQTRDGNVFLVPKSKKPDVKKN

In the case of `O=NN(c1ccccc1)c1ccccc1`, the call in test [1], in test [2], in [3], in test [4], in test [5] and in [6] was inactive. Moreover, the outcome is “inactive” in test [7] and “inactive” with TIMP1, TIMP1 (gene 7076). Also, the half-maximal activity concentration (AC50) in test [8] was 80.2 µM (active).
On to `Oc1c(Cl)c(Cl)c(Cl)c(Cl)c1Cl`, for which the half-maximal activity concentration (AC50) in test [1] is 6.48 µM (active); in test [3] it was 2.04 µM (active); in test [4], 3.96 µM (active); in test [5] it was 4.65 µM (active); in test [6], 12.3 µM (active); in [7], 5.06 µM (active). For the same molecule, the AC50 with TIMP1, TIMP1 (gene 7076) was 14.9 µM (active); in test [8], 5.95 µM (active). In test [2], the result was inactive.
Turning to `CCC(C)(CC)c1cc(NC(=O)c2c(OC)cccc2OC)on1`, the outcome in test [1] is “inactive”; in test [3] it was “inactive”; in test [4], “inactive”; in test [5] it was “inactive”; in test [6], “inactive”; with TIMP1, TIMP1 (gene 7076) it was “inactive”. The molecule was called inactive in test [8]. For the same molecule, the half-maximal activity concentration (AC50) is 14.9 µM (active) in [2] and 50 µM (active) in test [7].
Consider `CCOC(=O)C(O)(c1ccc(Cl)cc1)c1ccc(Cl)cc1`, for which the outcome in test [1], in [2], in test [3], in [4], in test [5] and in test [6] was inactive. Moreover, the outcome was “inactive” in test [7]; “inactive” in the test with TIMP1, TIMP1 (gene 7076); “inactive” in [8].
On to `CC(C)(O)C(=O)Nc1ccc([N+](=O)[O-])c(C(F)(F)F)c1`, for which the AC50 is 0.0268 µM (active) in [1], 0.0191 µM (active) in [4] and 0.0264 µM (active) in [6]. For the same molecule, the outcome in test [2] was “inactive”; in [3] it was “inactive”; in [5], “inactive”; in test [7] it was “inactive”; with TIMP1, TIMP1 (gene 7076), “inactive”; in [8], “inactive”.
On to `CCCCCCCCCc1ccc(O)cc1`, for which the call in test [1], in [2], in [3], in test [4], in test [5] and in test [6] was inactive. The outcome in [7] is “inactive”; in the test with TIMP1, TIMP1 (gene 7076), “inactive”; in test [8], “inactive”.
In the case of `ClC1=C(Cl)[C@]2(Cl)[C@@H]3[C@@H](Cl)[C@H]4O[C@H]4[C@@H]3C1(Cl)C2(Cl)Cl`, the call in test [1], in [2], in test [3], in test [4], in test [5] and in test [6] was inactive. The outcome in test [7] is “inactive”; with TIMP1, TIMP1 (gene 7076) it was “inactive”; in test [8] it was “inactive”.
Take `C1CC2OC2CC1C1CO1` (stereo not drawn): the result in test [1], in [2], in test [3], in [4], in test [5] and in [6] was inactive. Besides, the outcome in [7] is “inactive”; with TIMP1, TIMP1 (gene 7076), “inactive”; in [8] it was “inactive”.
For the molecule `O=C(O)C(F)(F)C(F)(F)C(F)(F)C(F)(F)C(F)(F)F`, the result in test [1], in test [2], in test [3], in test [5], in test [6] and in test [7] was inactive. Further, the outcome in the test with TIMP1, TIMP1 (gene 7076) was “inactive”; in test [8], “inactive”. For the same molecule, the AC50 in test [4] was 9.92 µM (active).
For the molecule `O=C(NC(=O)c1cc(F)c(F)cc1Cl)Nc1cc(F)ccc1N1CCC(C(=O)O)CC1`, the call in test [1], in [2], in test [3], in test [4], in test [5] and in test [6] was inactive. For the same molecule, the outcome was “inactive” in [7]; “inactive” with TIMP1, TIMP1 (gene 7076); “inactive” in [8].
As to `Cc1ccccc1[N+](=O)[O-]`, the call in [1], in [2], in [3], in [4], in test [5] and in [6] was inactive. Further, the outcome is “inactive” in test [7]; “inactive” in the test with TIMP1, TIMP1 (gene 7076); “inactive” in test [8].
In the case of `Cc1cc2c3c(c1)C(c1ccccc1)=N[C@@H](NC(=O)c1ccncc1)C(=O)N3CC2`, the result in [1], in test [3], in test [4], in test [5], in test [6] and in test [7] was inactive. Further, the outcome in the test with TIMP1, TIMP1 (gene 7076) is “inactive”; in test [8], “inactive”. Besides, the AC50 in [2] was 50 µM (active).
As to `Cc1ccc(O)c(C)c1`, the molecule was classed as inactive in test [1], in [2], in [3], in test [4], in [5] and in [6]. Besides, the outcome in test [7] was “inactive”; with TIMP1, TIMP1 (gene 7076), “inactive”; in test [8] it was “inactive”.
For the molecule `Oc1ccc(Cl)cc1Cl`, the molecule was called inactive in test [1], in test [2], in test [3], in [4], in test [5] and in test [6]. In addition, the outcome in test [7] is “inactive”; in the test with TIMP1, TIMP1 (gene 7076) it was “inactive”; in test [8], “inactive”.
On to `Cc1cccc([N+](=O)[O-])c1`, for which the molecule was called inactive in test [1], in test [2], in test [3], in [4], in test [5] and in test [6]. Besides, the outcome was “inactive” in [7]; “inactive” with TIMP1, TIMP1 (gene 7076); “inactive” in [8].
With `CC(c1ccc(O)cc1)(c1ccc(O)cc1)c1ccc(O)cc1`, the outcome in test [1], in test [4], in test [6], in test [7] and in test [8] was inactive. Further, the concentration at half-maximal activity (AC50) in test [2] is 73.9 µM (active); in [3], 50 µM (active); in [5], 84 µM (active); with TIMP1, TIMP1 (gene 7076), 85.3 µM (active).
On to `Nn1cnnc1`, for which the molecule was classed as inactive in test [1], in test [2], in test [3], in test [4], in [5] and in test [6]. The outcome in test [7] was “inactive”; with TIMP1, TIMP1 (gene 7076), “inactive”; in test [8], “inactive”.
